The source of these data is PubChem BioAssay AID529 (NMMLSC, 2006).

SMILES strings stand for the structures. The whole screen tested about 24,000 compounds, of which about 50 (0.2%) were called active. Inconclusive results (about 9%) are left out. The sample as a whole holds a higher share of actives than the screen did. A number with no mark means an inactive call.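 The calls were made as follows: active = inhibition above 50%; inconclusive = compound itself fluorescent, judged against control cell fluorescence; inactive = the rest.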

Sequence of Integrin alpha-4 (Homo sapiens) (P13612 whole entry, looked up): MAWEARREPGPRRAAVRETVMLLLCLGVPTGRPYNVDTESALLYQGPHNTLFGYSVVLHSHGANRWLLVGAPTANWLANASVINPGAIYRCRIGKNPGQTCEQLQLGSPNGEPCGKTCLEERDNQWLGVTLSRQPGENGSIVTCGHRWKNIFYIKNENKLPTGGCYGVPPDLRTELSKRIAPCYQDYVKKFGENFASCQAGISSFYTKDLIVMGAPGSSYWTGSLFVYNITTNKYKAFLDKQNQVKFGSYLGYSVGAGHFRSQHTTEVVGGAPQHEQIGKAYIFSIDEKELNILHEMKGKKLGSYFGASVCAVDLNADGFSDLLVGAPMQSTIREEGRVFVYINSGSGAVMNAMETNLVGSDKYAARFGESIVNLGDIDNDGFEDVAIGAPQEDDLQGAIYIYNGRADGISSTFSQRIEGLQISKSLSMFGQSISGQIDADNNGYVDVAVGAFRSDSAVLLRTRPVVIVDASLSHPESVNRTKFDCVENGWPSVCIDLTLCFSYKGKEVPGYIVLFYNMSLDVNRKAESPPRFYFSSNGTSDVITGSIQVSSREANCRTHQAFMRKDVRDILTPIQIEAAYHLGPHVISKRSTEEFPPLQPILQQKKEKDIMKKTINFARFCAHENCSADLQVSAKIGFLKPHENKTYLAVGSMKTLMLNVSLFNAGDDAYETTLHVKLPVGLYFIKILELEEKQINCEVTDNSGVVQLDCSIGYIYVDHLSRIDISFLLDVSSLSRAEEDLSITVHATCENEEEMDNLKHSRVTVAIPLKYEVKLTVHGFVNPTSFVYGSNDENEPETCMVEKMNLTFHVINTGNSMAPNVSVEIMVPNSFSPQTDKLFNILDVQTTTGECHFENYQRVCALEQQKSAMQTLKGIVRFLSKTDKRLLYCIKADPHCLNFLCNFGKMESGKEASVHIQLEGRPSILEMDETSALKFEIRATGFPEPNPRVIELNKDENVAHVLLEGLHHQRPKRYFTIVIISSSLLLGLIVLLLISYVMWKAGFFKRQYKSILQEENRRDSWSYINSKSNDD

This assay has as its target Integrin alpha-4 (Homo sapiens) (UniProt P13612). Briefly: inhibitors of LDV-FITC binding to Mn2+-activated VLA-4, primary screen, Jurkat cells (AID 529).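 Also: 0% = Mn2+ stimulated cells lacking compound and 100% = ligand binding without Mn2+.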 To be noted: LDV-FITC binding with Mn2+, flow cytometry, hits give high values, 100% = Mn2+-driven binding gain fully reversed, screened at 10 µM (by protocol).
One may read the inhibition as the relative decrease from the control value, in per cent. In the case of `O=C(CN1C(=O)CSc2ncccc21)N1CCOCC1`, the inhibition was -1%.

Take `COc1ccc(N2C(=O)c3cccc4cccc(c34)C2=O)nn1`: the inhibition is -1.5%. To `CCC(C)Sc1nnc(-c2c[nH]c3ccccc23)n1CCOC` (stereo not drawn) belongs 10%; to `O=C(CC(Cc1ccccc1)C(=O)O)NCCc1ccc2c(c1)OCO2` (stereo not drawn), -16%; to `CCOc1ccc(NC(=O)N(CCC(C)C)C(C)c2ccco2)cc1` (stereo not drawn), -12%. The value for `CCn1c(=O)cc(SCC(=O)NCc2ccc3c(c2)OCO3)c2ccccc21` was 5%. Turning to `COC(=O)c1ccc2c(=O)n(CC3CCCO3)c(=S)[nH]c2c1` (stereo not drawn), the inhibition is -11%. The value for `COCCn1c(=O)[nH]c2cc(C(=O)NCc3cccnc3)ccc2c1=O` was -22%; that for `CCCS(=O)(=O)C(=C1Nc2ccccc2N1)S(=O)(=O)CCC` was 0%. As for `Cc1ccccc1C(=O)NCCN=C1NS(=O)(=O)c2ccccc21`, the inhibition was -4%. The value for `N#Cc1ccc(COC(=O)Cn2nnc(-c3ccccc3)n2)cc1` was -9.5%; that for `CCOC(=O)N1CCC(NC(=O)Cn2cc3c(n2)CCCCC3)CC1` was -1%; that for `Cn1c(=O)cc(OCCCC(=O)N2CCN(Cc3ccc4c(c3)OCO4)CC2)c2ccccc21` was 7%. To `O=C(c1ccc2c(c1)N(Cc1ccc(F)cc1)C(=O)CS2)N1CCOCC1` belongs -5%; to `CCCCN=C(N)/C(C(=O)OCC)=C(\O)c1ccc(OC)cc1`, 9%. To `CCN(CC)CCNC(=O)Cn1cnc2sc(C)c(S(=O)(=O)N3CCOCC3)c2c1=O` belongs 0%.

Regarding `Cc1cc(NC(=O)CSCc2nc(-c3cccc(Cl)c3)oc2C)no1`, the inhibition was 5%. As for `CN(C)S(=O)(=O)c1cccc(C(=O)Nc2cccnc2)c1`, the inhibition was -37.5%.

Regarding `O=C(NC(=O)c1ccc(Cl)c(Cl)c1)OC1CCS(=O)(=O)C1` (stereo not drawn), the inhibition is -4%. As for `COc1ccc(C2CC(c3ccc(Cl)cc3Cl)Nc3nc(N)nn32)cc1OC` (stereo not drawn), the inhibition was -5%. Regarding `CCOC(=O)Cn1c2c(c(-c3ccccc3OC)cc1=O)CCCC2`, the inhibition is 16%.

`O=C(CN1CCN(C(=O)c2cccc(F)c2)CC1)Nc1ccccc1F`: the inhibition is 7%. The value for `OCc1nc(CO)n(Cc2ccccc2)n1` was -2.3%. In the case of `COc1ccc(CCNC(=O)CSc2nnc(CNC(=O)c3cccs3)o2)cc1OC`, the inhibition is 13%. To `COc1ccccc1C(=O)N1CCNC(=O)C1CC(=O)Nc1ccc(Cl)cc1` (stereo not drawn) belongs -4.5%. The value for `COc1ccc(OC)c(C2N(c3ccccn3)C(=O)C3CCCN32)c1` (stereo not drawn) was -11%; that for `CCn1cc(C(=O)N2CC=C(c3ccccc3)CC2)c(=O)c2ccc(C)nc21` was 4%; that for `CCOC(=O)N1CCN(C(=O)CSc2nnc(-c3c[nH]c4ccccc34)n2CCOC)CC1` was 9%. The value for `CCOC(=O)c1ccn(-c2nc(-c3ccco3)cc(C(F)(F)F)n2)n1` was -5%; that for `CCCS(=O)(=O)N1CCN(C(=O)c2cccs2)CC1` was -15%; that for `O=C(C(Cc1ccccc1)n1cccc1)N1CCN(C2CCCCC2)CC1` (stereo not drawn) was 15%.

`CCOc1ccc(CNC(=O)C2CC(=O)N(C3CCCC3)C2)cc1OC` (stereo not drawn): the inhibition is 28%. The value for `CC1=NCCN1S(=O)(=O)c1ccc(Br)c(C)c1` was -21.5%; that for `Brc1cnc(N2CCCC2)nc1N1CCCCC1` was -21%; that for `O=C(CN1CCOCC1)Nc1c2c(nc3c1CCC3)CCC2` was -12%.

As to `O=S(=O)(NCc1ccccc1Cl)c1cnc[nH]1`, the inhibition was -2%. To `CCOC(=O)C1(c2ccccc2)NC(c2ccc(N(C)C)cc2)C2C(=O)N(C)C(=O)C21` (stereo not drawn) belongs -13%. With `Cc1c(C(=O)Nc2ccccc2Cl)oc2ccc(S(=O)(=O)N3CCC4(CC3)OCCO4)cc12`, the inhibition is -8%. The value for `CCOc1ccc(OCC)c(NC(=O)CN(C)S(=O)(=O)c2cccc3nsnc23)c1` was 5%; that for `CCCCc1nccn1CCn1ccnc1CCCC` was -5%. As for `O=C(Nc1nc2ccc(S(=O)(=O)N3CCCC3)cc2s1)C1CCCO1` (stereo not drawn), the inhibition is -33.5%.

Take `CCCC(NC(=O)c1ccccc1)c1nc2ccccc2n1Cc1ccc(C(=O)OC)o1` (stereo not drawn): the inhibition was 1%. The value for `Cc1ccc(N2C(=O)c3oc4ccccc4c(=O)c3C2c2cccnc2)nc1` (stereo not drawn) was -22%; that for `Cc1ccc(C)c(N2CCN(C(=O)CCc3nc4ccccc4[nH]3)CC2)c1` was -5%; that for `CCOc1cc2[nH]c(=S)n(CCCN3CCCC3=O)c(=O)c2cc1OCC` was -5%. The value for `CCN(CC)C(=O)N1CCN(C(=O)c2ccc(C)cn2)CC1` was -8%. `CCOCCCN1C(=O)CN(C2CCCCC2)C(=O)C1c1ccc(OCC)c(OC)c1` (stereo not drawn): the inhibition was 7%.

Turning to `NC(=O)C1(N2CCCCC2)CCN(C(=O)c2ccc(C#Cc3ccccc3)o2)CC1`, the inhibition is 3%. As to `COc1cccc(NC(=O)Nc2nnc(N3CCCCC3C)s2)c1` (stereo not drawn), the inhibition is -4%.

`O=C(NCc1ccc2c(c1)OCO2)C1CCCN(S(=O)(=O)c2cccs2)C1` (stereo not drawn): the inhibition is 3%. To `CN(C)CCCNC(=O)c1ccc2[nH]c3ccccc3c2c1` belongs -6%.

Consider `Cc1cccc2c1N(CC(=O)OC(C)C)C(=O)C2=O`, for which the inhibition is 10.7%. The value for `CCOC(=O)N1CCN(C(=O)c2cnc3n(c2=O)CCS3)CC1` was -8%; that for `CCOC(=O)N1CCN(C(=O)c2cn(C)c3ccc(S(=O)(=O)N4CCCC4)cc3c2=O)CC1` was -13%.

As to `c1ccc(CCn2nnnc2CN2CCN(C3CCCC3)CC2)cc1`, the inhibition was -4.5%.

Consider `CCC(C)(C(=O)NC1CCCC1)N(C(=O)CNC(C)=O)c1ccc(C)cc1` (stereo not drawn), for which the inhibition was -12%.

Turning to `COc1ccccc1N1CCN(Cc2nnnn2CCc2ccccc2)CC1`, the inhibition is -8%. To `Cc1nc(NC(=O)CCC(=O)O)sc1C(=O)N(C)C` belongs -12%; to `Cc1nn(C)c(C)c1S(=O)(=O)N1CCc2ccccc21`, 2%. To `OCc1n[nH]c(CO)n1` belongs 2%; to `CN1C(=O)c2ccccc2C(C(=O)NCCCN2CCCC2)C1c1c[nH]c2ccccc12` (stereo not drawn), 17%; to `CCCN1CCN(CCCNC(=O)CN2C(=O)COc3ccccc32)CC1`, 1%. The value for `N#CC1=C(N)Oc2cc(O)ccc2C1C1CCCCC1` (stereo not drawn) was -8%.

Consider `CC(Sc1sc(=S)sc1SC(C)C(=O)O)C(=O)O` (stereo not drawn), for which the inhibition is -53.5%. To `CCOC(=O)c1oc2ccccc2c1NC(=O)c1cccs1` belongs 17%. Consider `Clc1ccc(Cn2ncc3c(NCc4cccnc4)ncnc32)cc1`, for which the inhibition is -0.5%. Regarding `Cc1nc2ncnn2c(C)c1CCC(=O)N1CCN(C(=O)c2ccco2)CC1`, the inhibition is 10%. The value for `CCCCOC(=O)NCN1C(=O)C2C3C=CC(C3)C2C1=O` (stereo not drawn) was -15%; that for `Cn1c(=O)cc(SCC(=O)N2CCCC2)c2cc(Cl)ccc21` was 2%; that for `CCOC(=O)c1c(NC(=O)c2cccs2)sc(C)c1C` was -11.5%. To `Cc1ccc(C)c(N(CC(=O)NCc2ccco2)C(=O)CCC(=O)Nc2ccccn2)c1` belongs -3%; to `CCOc1ccccc1NC(=O)C1CCC(CNc2c(N3CCOCC3)c(=O)c2=O)CC1` (stereo not drawn), 2%; to `OCCNCCCCOc1ccccc1F`, -13.5%. To `Cc1ccc(NC(=O)C2CCCN(S(=O)(=O)c3c(C)noc3C)C2)c(C)c1` (stereo not drawn) belongs -21%. On to `O=C(CCCN1C(=O)C2C3C=CC(C3)C2C1=O)N1CCN(c2ccccc2)CC1` (stereo not drawn), for which the inhibition is 21%. On to `C=CCN(CC=C)C(=O)CN1C(=O)c2ccccc2C1=O`, for which the inhibition was -1%.

Regarding `CCN(CC)S(=O)(=O)c1ccc2[nH]cc(C(=O)NCCc3ccccc3)c(=O)c2c1`, the inhibition is 2%.

On to `O=C(CC(NS(=O)(=O)c1ccc(Cl)cc1)c1ccco1)NC1CCCC1` (stereo not drawn), for which the inhibition is 1%. The value for `C=C1c2cc(CC)ccc2NC(=O)N1c1ccc(C)cc1` was -2%. To `COc1cccc(C(CC(=O)NCCN2CCOCC2)NS(=O)(=O)c2ccc(C)cc2)c1OC` (stereo not drawn) belongs -2%. With `CCCCNC(=O)c1c[nH]c2ccc(S(=O)(=O)Nc3ccc(OCC)cc3)cc2c1=O`, the inhibition is -22.5%.

For the molecule `COc1ccc(NC(=O)C2CCCN(S(=O)(=O)c3cccc4cccnc34)C2)cc1` (stereo not drawn), the inhibition was 0%. The value for `Cc1cccc(N2CCN(S(=O)(=O)c3ccc4c(c3)c(=O)n(C)c(=O)n4C)CC2C)c1` (stereo not drawn) was -4%; that for `O=C(NCCCN1CCN(Cc2ccccc2)CC1)C1CCN(S(=O)(=O)N2CCCC2)CC1` was -27%; that for `CCOC(=O)N1CCC(C(N)=O)CC1` was -7%. With `COc1cccc(NS(=O)(=O)c2ccc3[nH]cc(C(=O)NCCCOC(C)C)c(=O)c3c2)c1`, the inhibition was -26%. As for `CC(NC(=O)COc1ccccc1)C(=O)NC1=NCCS1` (stereo not drawn), the inhibition is -18.5%. To `CCOC(=O)CSc1nnc(CNC(=O)c2ccco2)n1-c1ccc(F)cc1` belongs 14%; to `CCCC(=O)N1c2ccccc2NC2=C(C(=O)CCC2)C1c1ccc(F)cc1` (stereo not drawn), -5.3%; to `COCCCNC(=O)c1ccc2c(c1)ncn2-c1ccccc1OC`, -35%. To `Cc1cccn2c(=O)c3cc(C(=O)NCc4ccccn4)n(C)c3nc12` belongs 52% (active); to `CCOC(=O)N1CCN(C(=O)c2ccc3nc4cc(Cl)ccc4c(=O)n3c2)CC1`, 6.7%; to `CC1(C)CC(O)C(CCC(O)c2ccccc2)C(C)(C)N1` (stereo not drawn), -6%. The value for `CSC1=NCCN1C(=O)c1ccc(S(=O)(=O)N2CCOCC2)cc1` was 1%; that for `C=CCSc1nnc(Cn2c(=O)sc3ccccc32)n1C` was 5%; that for `CCOC(=O)C1CCN(C(=O)C2CCN(S(=O)(=O)c3c(C)noc3C)CC2)CC1` was 10%. Consider `COc1cc(C2C(C(=O)Nc3ccc(F)cc3)=C(C)Nc3nc(CCCO)nn32)cc(OC)c1OC` (stereo not drawn), for which the inhibition is -7%. As to `CC(C)OCCCNC(=O)CNC(=O)c1cccs1`, the inhibition is 10%. To `Cc1cc(C)cc(N(CC(=O)NCC2CCCO2)S(=O)(=O)c2c(C)noc2C)c1` (stereo not drawn) belongs -10%. The value for `CCOC(=O)N1CCC(NC(=O)CN2C(=O)COc3ccc(C(C)(C)C)cc32)CC1` was 7%; that for `CCOC(=O)CN1CC23C=CC(O2)C(C(=O)Nc2ccc(F)cc2)C3C1=O` (stereo not drawn) was -44.5%; that for `COc1ccc(CNC(=O)C2CCN(S(=O)(=O)N3CCOCC3)CC2)cc1` was 3%. To `CCCCOc1ccc(C(=O)NCc2ccco2)cc1` belongs -20.5%.
